Screens deposited in PubChem BioAssay by National Center for Advancing Translational Sciences (NCATS).
Only some compounds are listed: those with a hit (about 1.1% of all), similar ones and a draw of the others.
gsp agonist: activates gsp, the McCune-Albright syndrome mutation | gsp mutant cells, cAMP HTRF, 30 min | Potency, µM (series often up to 76.9 µM), without a hit: at the highest dose activation (cAMP increase), hits mostly activators | 0.13% of 340,000 active | AID 624287; active means well fitted activation curve with a large enough effect; inconclusive means small, poorly fitted or top-dose-only effect, or another doubt; inactive means no such curve, though single readings can be large or run the other way; cell line not stated here;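 further: phosphodiesterase inhibitor Ro 20-1724 added with compounds to block cAMP breakdown; potency means the concentration at half of the fitted maximal effect; nearly all actives have a fitted effect of over 60% in size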
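Cells in DMEM/10% FBS with G418 were pretreated with compounds in DMSO plus […] (300 uM stock) for 30 min at 37C. cAMP was measured by HTRF (cAMP-d2 plus anti-cAMP antibody-K) after 30 min at room temperature.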
RXFP1 antag: RXFP1 (human) relaxin receptor antagonism | HEK293-RXFP1, relaxin-stimulated cAMP HTRF, 30 min; hits give low values | activity change, negative = inhibition, % at 57.5 µM | 0.59% of 350,000 active | AID 1259400 | Q9HBX9;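 active means activity change of -60% or lower, but not beyond a set lower limit; inconclusive means change between -60% and -40%, or beyond the set limit; inactive means change above -40%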; further: on the % scale 0 is the no-effect control and ±100 the full control effect
Target sequence (Q9HBX9 whole entry, looked up): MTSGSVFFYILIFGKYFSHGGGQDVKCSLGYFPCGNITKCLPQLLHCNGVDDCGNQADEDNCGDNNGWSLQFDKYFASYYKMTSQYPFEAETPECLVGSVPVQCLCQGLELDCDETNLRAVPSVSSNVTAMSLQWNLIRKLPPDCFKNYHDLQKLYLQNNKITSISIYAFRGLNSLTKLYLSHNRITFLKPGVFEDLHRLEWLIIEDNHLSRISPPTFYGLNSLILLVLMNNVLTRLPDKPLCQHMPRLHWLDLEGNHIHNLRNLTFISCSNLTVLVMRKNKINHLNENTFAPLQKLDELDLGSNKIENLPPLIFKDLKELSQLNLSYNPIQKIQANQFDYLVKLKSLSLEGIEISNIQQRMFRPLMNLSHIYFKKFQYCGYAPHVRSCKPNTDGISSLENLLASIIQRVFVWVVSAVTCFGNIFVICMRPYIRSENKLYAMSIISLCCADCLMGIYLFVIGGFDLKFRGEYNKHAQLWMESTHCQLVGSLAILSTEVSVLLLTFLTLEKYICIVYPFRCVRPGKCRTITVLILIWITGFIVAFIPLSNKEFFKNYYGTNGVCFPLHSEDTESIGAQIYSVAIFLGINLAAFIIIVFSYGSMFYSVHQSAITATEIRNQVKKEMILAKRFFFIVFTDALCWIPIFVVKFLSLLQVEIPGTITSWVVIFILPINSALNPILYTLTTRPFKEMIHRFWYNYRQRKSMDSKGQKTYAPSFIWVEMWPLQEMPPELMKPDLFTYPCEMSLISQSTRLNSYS
RXFP1 agonist: activates the human relaxin receptor RXFP1; Q9HBX9; HEK293T-RXFP1 cAMP TR-FRET, 30 min; response scale: percent of porcine relaxin response, buffer zero; Potency, µM (series often up to 57.5 µM), inactives show at the top dose activation, actives largely listed as activators; 0.3% of 370,000 active; AID 2676; further: potency means the concentration at half of the fitted maximal effect; on the % scale 0 is the no-effect control and ±100 the full control effect; nearly all actives have a fitted effect of over 60% in size
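cAMP rise read by TR-FRET after 30 min, 37C compound exposure (up to 58 uM) in RXFP1-transfected HEK293 cells with Ro 20174 present. EC50 from Hill-equation fits, with 29 nM porcine relaxin as 100% and buffer as basal.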
Tb PFK inh-1: blocks T. brucei phosphofructokinase; 0.17% of 330,000 active; Potency, µM (doses to about 57.5 µM), without a hit: at the top dose activity, negative = inhibition, usual class: inhibitors; O15648; T. brucei PFK, ADP-Glo luminescence;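 further: potency means the concentration at half of the fitted maximal effect; 0% = uninhibited 1x PFK enzyme wells and -100% = no-enzyme wells; nearly all actives have a fitted effect of over 60% in size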
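Compounds were pin-transferred as a titration series up to 57 uM into substrate buffer (0.5 mM F6P, 0.1 mM ATP, pH 8.0), then 1.25 nM PFK was added and reactions ran 45 min before ADP-Glo detection.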
gsp antagonist: antagonists of gsp mutant (McCune-Albright syndrome) | AID 624288 | gsp-mutant cells, cAMP HTRF, 30 min | 0.4% of 340,000 active | Potency, µM (series often up to 76.9 µM), inactives show at the top dose activity change, negative = inhibition, hits mostly inhibitors; calls by dose curve; cell line not stated here;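 further: intracellular cAMP measured with PDE inhibitor Ro 20-1724 present during compound exposure; potency means the concentration at half of the fitted maximal effect; on the % scale 0 is the no-effect control and ±100 the full control effect; nearly all actives have a fitted effect of over 65% in size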
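HTRF cAMP read-out (cAMP-d2 plus anti-cAMP antibody-K in lysis buffer, 30 min RT). Before lysis, cells are exposed to compounds with […] for 30 min at 37C in DPBS containing Ca/Mg, BSA and Tween 20.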
p53 reactivation: mutant p53 re-activation in reporter cells. Potency, µM (top dose mostly 92.2 µM), for inactives: top-dose activity change, positive = activation, actives largely listed as activators. 0.063% of 320,000 active. AID 504706. H1299 p53-A138V BP100-luciferase reporter, luminescence, 24 h; further: potency means the concentration at half of the fitted maximal effect; % of control where 0% means no effect; nearly all actives have a fitted effect of over 45% in size
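p53-null H1299 cells stably carrying temperature-sensitive p53-A138V and a BP100-luciferase reporter were pinned with compounds (4-point, 1:5 series) and held 24 hrs at 37 deg C. Luminescence was read 10 min after detection reagent.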
TbPFK ATP: Tb phosphofructokinase inhibition, orthogonal luminescence; shares compounds with Tb PFK inh-1; 47% of 1,100 active; Tb PFK enzyme, ATP depletion, Kinase-Glo Plus luminescence; Potency, µM (titrated, usually from 57.5 µM), for the others: top-dose inhibition; calls by dose curve; further: potency means the concentration at half of the fitted maximal effect; nearly all actives have a fitted effect of over 60% in size
Tb PFK inh-2: T. brucei PFK enzyme inhibition, hit validation; purified T. brucei PFK, ADP-Glo luminescence, 45 min; shares compounds with Tb PFK inh-1; Potency, µM (highest dose often 57.5 µM), for inactives: at the top dose activity change, negative = inhibition, usual class: inhibitors; 41% of 1,100 active;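 further: potency means the concentration at half of the fitted maximal effect; plate controls were full PFK enzyme control for no effect and no enzyme control for full effect; nearly all actives have a fitted effect of over 60% in size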
Numbers without * were called inactive; ? = inconclusive; · = no result given; [ ] = another dose, or the depositor's remark. Unless noted, the call rests on the fitted dose curve; in most records, active means well fitted curve in the direction sought with a large enough effect; inconclusive means small, poorly fitted or top-dose-only effect, or another doubt; inactive means no such curve, though single readings can be large; an effect the other way counts as inactive or inconclusive.

SMILES	gsp agonist	RXFP1 antag	RXFP1 agonist	Tb PFK inh-1	gsp antagonist	p53 reactivation	TbPFK ATP	Tb PFK inh-2
Cc1cc(C)nc(NS(=O)(=O)c2ccc(NC(=O)c3cc(=O)c4ccccc4o3)cc2)n1	?	-32	5%	?	-3%	-10%	-27%	?
CCOC(=O)c1c(-c2ccc(OC)cc2)csc1/N=C/C1C(=O)CCCC1=O	-20%	-3	-1%	?	-7%	-9%	1%	-1%
O=C(O)c1ccc(-n2cccc2/C=C2/SC(=O)N(CC(=O)N3CCCC3)C2=O)cc1	-35%	20	0%	?	-4%	-2%	4.8µM*	5.4µM*
N=c1ccn(Cc2cccc(Cl)c2)cc1	?	-2	1%	7.6µM*	7%	-2%	?	19µM*
CCN(CCNc1ccc([N+](=O)[O-])c2cccnc12)S(=O)(=O)c1ccc(Cl)cc1	-47%	1	0%	-11%	-2%	-1%	·	·
CS(=O)(=O)N1CCN(Cc2ccc([N+](=O)[O-])cc2)CC1	14%	-11	-1%	?	5%	3%	?	?
O=Cc1cccc(OC(=O)/C=C/c2ccco2)c1	13%	-14	0%	24µM*	-7%	·	6.7µM*	12µM*
Cc1nnc(NCCc2ccccc2)[nH]c1=O	-15%	11	3%	?	13%	-3%	24µM*	27µM*
O=c1c2c([N+](=O)[O-])cc([N+](=O)[O-])cc2sn1Cc1ccccc1	-1%[15.4 µM]	?	0%	2.7µM*	-40%	-16%	?	21µM*
COc1ccc(C(=O)Nc2nnc(CC(=O)N/N=C/c3ccc(O)cc3O)s2)cc1	·	·	-3%	?	·	0%	-27%	?
O=C(COC(=O)c1ccc(Cl)c(S(=O)(=O)N2CCOCC2)c1)Nc1ccc2[nH]c(=O)[nH]c2c1	-13%	5	-2%	?	-2%	2%	?	?
CCOC(=O)c1c(NC(=O)COC(=O)c2ccc(NC(=O)CC#N)cc2)sc(C(=O)NC)c1C	11%	2	5%	0.85µM*	-10%	-4%	6µM*	6.7µM*
Cc1ccc(C(=O)NCC(=O)OCC(=O)Nc2ccc3[nH]c(=O)[nH]c3c2)cc1	19%[15.4 µM]	11	1%	?	1%	-2%	?	?
O=C(NCc1cccc(Cl)c1)c1ccc2c(c1)OCCO2	-4%[15.4 µM]	2	-1%	24µM*	2%	?	13µM*	19µM*
Nc1c(C(=O)NCCN2CCOCC2)c2nc3ccccc3nc2n1Cc1ccccc1	-2%[15.4 µM]	-9	1%	-8%	22%	-5%	·	·
CN(C(=O)CN1CC=C(c2ccccc2)CC1)c1c(N)n(Cc2ccccc2)c(=O)[nH]c1=O	?	-7	3%	-4%	11%	4%	·	·
CCN(CC)C(=O)c1ccc(N2C(=O)C3CC=C(Cl)CC3C2=O)cc1 (stereo not given)	15%	4	1%	-1%	6%	4%	·	·
O=C(NC1CCCC1)c1ccc(CSc2nc3ccncc3n2Cc2ccc(F)cc2)cc1	-21%	-8	-2%	?	0%	5%	?	27µM*
Cc1nc(CCl)cc(=O)[nH]1	0%	7	1%	1%	3%	22%	·	·
NC(=O)c1c(-c2cccs2)csc1N	9%	6	1%	?	-19%	3%	-30%	?
CN(C)C1CCc2[nH]c3c(F)cc(F)cc3c2C1 (stereo not given)	-1%	6	·	·	·	·	·	·
CCN(CC)CCCN=Cc1c(O)n(-c2cccc(C)c2C)c(=O)[nH]c1=O	-39%	-1	1%	-5%	1%	8%	·	·
Cc1ccnc(NS(=O)(=O)c2ccc(NC(=O)Cc3ccc(Br)cc3)cc2)n1	?	-5	-2%	?	-2%	-3%	21µM*	?
Cn1c(O)c(/C=N/N2CCOCC2)c(=O)[nH]c1=S	-3%[15.4 µM]	-5	0%	-5%	9%	-2%	·	·
COc1ccccc1-c1nn2c(=O)cc(CN3CCN(C(=O)COc4ccccc4Cl)CC3)nc2s1	·	·	11%	·	·	·	·	·
SMILES	gsp agonist	RXFP1 antag	RXFP1 agonist	Tb PFK inh-1	gsp antagonist	p53 reactivation	TbPFK ATP	Tb PFK inh-2
Cc1ccccc1-n1c(C)nc2ccsc2c1=O	-1%[15.4 µM]	-26	·	·	11%	·	·	·
COc1ccc(-c2csc(NS(=O)(=O)c3ccc([N+](=O)[O-])cc3)n2)cc1	1%[15.4 µM]	-10	2%	?	-9%	-3%	-33%	?
COc1cc(/C=C/c2sc3ccccc3[n+]2CCCS(=O)(=O)[O-])ccc1O	-7%[15.4 µM]	7	12%	12µM*	?	1%	-25%	?
COC(=O)C1(C(=O)O)Cc2cc([N+](=O)[O-])ccc2N2CCCC21 (stereo not given)	?	6	0%	2%	-10%	-7%	·	·
CC1=NN(c2ccccc2)C(=O)/C1=C/c1c(O)[nH]c(=O)[nH]c1=O	10%[15.4 µM]	-12	1%	-2%	4%	1%	·	·
CCN1CCN(C(=O)COc2ccc(S(=O)(=O)Nc3ccc(Cl)cc3)cc2)CC1	-4%	6	1%	0%	5%	11%	·	·
O=c1ccc2cc(O[C@@H]3O[C@@H](CO)[C@H](O)[C@@H](O)[C@@H]3O)c(O)cc2o1	?	-2	27%	0%	2%	4%	·	·
CCN1CCN(C(=O)Cc2c(C)n(C(=O)c3ccc(Cl)cc3)c3ccc(OC)cc23)CC1	20%	1	0%	0%	-4%	0%	·	·
CCCCn1c(=O)c(C(=O)NCc2ccc(Cl)cc2)c(O)c2ccccc21	-49%	0	-1%	-1%	-5%	?	·	·
Cc1cc(NS(=O)(=O)c2ccc(NC(=O)COc3ccc(Cl)cc3)cc2)no1	0%	·	2%	5.4µM*	-9%	-14%	1.7µM*	3.8µM*
Nc1ncc2[nH]cnc2n1	·	·	?	-8%	?	8%	·	·
CNCc1ccccc1Sc1cc(O)ccc1O	-12%[15.4 µM]	?	-2%	?	-12%	-21%	3.4µM*	8.5µM*
O=[N+]([O-])c1ccc(N2CCCNCC2)c2ncccc12	-11%	·	-6%	0%	3%	-7%	·	·
CCCOc1ccc(C2SCC(=O)Nc3c2c(C)nn3-c2cccc(C)c2)cc1OC (stereo not given)	·	-4	-1%	·	·	·	·	·
CN(C(=O)c1ccc(Cl)nc1)C1(c2ccccc2Cl)CCCCC1=O (stereo not given)	1%	-1	1%	0%	4%	-3%	·	·
O=C(COc1ccc([N+](=O)[O-])cc1)Nc1ccncc1	18%[15.4 µM]	9	12%	?	-5%	0%	?	?
COc1ccc2c(C)c(CCC(=O)N3C[C@H]4C[C@@H](C3)c3cccc(=O)n3C4)c(=O)oc2c1	·	·	2%	-1%	-5%	·	·	·
N=C1SCC(=O)N1Cc1ccccc1	11%[15.4 µM]	-8	2%	-5%	16%	0%	·	·
